Assay results as given in the supplement of paper PMC13380429.
Unmarked numbers belong to inactive results.

System: Vero E6 infected with SARS-CoV-2
Test: inhibition of SARS-CoV-2 cytopathic effect; higher = more antiviral protection, active = above 15
Settings: 48 h

Row | SMILES | inhibition of SARS-CoV-2 cytopathic effect (1 nM) [%] | inhibition of SARS-CoV-2 cytopathic effect (8.33 nM) [%] | inhibition of SARS-CoV-2 cytopathic effect (100 nM) [%] | inhibition of SARS-CoV-2 cytopathic effect (833.33 nM) [%] | inhibition of SARS-CoV-2 cytopathic effect (10000 nM)
1 | CCCCN1CCC(CCC(=O)c2cc(Cl)c(N)cc2OC)CC1 | -0.14 | -0.19 | -0.31 | -1.87 | -3.77%
2 | CCCC(O)C(CC)CO (stereo not given) [2-ethyl-1,3-hexanediol] | 4.92 | 0.49 | 1.14 | 0.52 | 0.65%
3 | COC(=O)c1sccc1S(=O)(=O)Nc1ccc(Nc2ccccc2)cc1OC | 2.58 | 5.94 | 2.5 | 5.14 | 8.94%
4 | N[C@@H](C(=O)O)c1ccc(C(=O)O)c(C(=O)O)c1 (racemic) | 2.59 | 0.287 | 1.6 | -2.93 | -0.293%
5 | Brc1ccc(NC2C3CC4CC(C3)CC2C4)cc1 (stereo not given) [bromantan] | -1.24 | -0.71 | -0.8 | 0.76 | 1.67%
6 | O=C1NC(=O)c2c1c1c3ccccc3[nH]c1c1[nH]c3ccccc3c21 [arcyriaflavin-a] | -5.59 | -1.16 | -3.16 | -3.59 | -10.1%
7 | COc1cc2c(c(OC)c1OC)-c1c(cc3c(c1OC)OCO3)CC(C)C(C)C2 (stereo not given) [schisandrin-B] | -1.41 | -0.34 | -0.03 | -1.73 | -1.42%
8 | COc1ccc2c(c1)[C@]13CCCC[C@@H]1[C@H](C2)N(C)CC3 [dextromethorphan] | 0.17 | -0.37 | 0.6 | 0.81 | -0.1%
9 | CNCCCC1(c2ccccc2)OC(C)(C)c2ccccc21 (stereo not given) [talopram] | -0.51 | -1.8 | 0.91 | -2.03 | -3.52%
10 | CN1c2ccccc2C(=O)N2CCc3c([nH]c4ccccc34)C21 (stereo in doubt) [evodiamine] | 0.51 | 2.11 | 2.14 | 4.34 | 2.33%
11 | CC(C)(C)C#Cc1cc(N(C(=O)[C@H]2CC[C@H](C)CC2)[C@H]2CC[C@@H](O)CC2)c(C(=O)O)s1 | 1.62 | 2.19 | -0.17 | 1.33 | 1.51%
12 | COc1c(OCCCN2CCOCC2)ccc2c1N=C(NC(=O)c1cnc(N)nc1)N1CCN=C21 [copanlisib] | -2.48 | -1.99 | -3.58 | -5.18 | -12.2%
13 | Cc1ccc(CC2(O)CCN(CCOc3ccc(O)cc3)CC2)cc1 | -5.34 | 1.47 | 3.16 | -0.31 | 1.64%
14 | CC1(C)S[C@@H]2[C@H](NC(=O)C(C(=O)O)c3ccccc3)C(=O)N2[C@H]1C(=O)O (stereo not given in full) [carbenicillin] | 2.76 | 1.83 | 0.55 | 2.42 | 0.1%
15 | COc1ccc(C(=O)NCc2ccc(OCCN(C)C)cc2)cc1OC [itopride] | 0.25 | -0.19 | 1.77 | -0.42 | 0.72%
16 | CCCc1nn(C)c2c(=O)[nH]c(-c3cc(S(=O)(=O)N4CCN(C)CC4)ccc3OCC)nc12 [sildenafil] | 2.67 | 2.01 | 0.47 | 2.04 | -2.29%
17 | COC(=O)C(c1ccccc1)C1CCCCN1 (stereo not given) | -1.97 | -1.71 | -1.37 | -1.52 | -0.37%
18 | NC(=O)c1[nH]cnc1O | 0.65 | 1.77 | 0.2 | -1.72 | 3.24%
19 | Cn1c(NCCN(CCO)CCCc2ccc([N+](=O)[O-])cc2)cc(=O)n(C)c1=O [nifekalant] | -1.86 | 0 | -1.76 | -0.02 | -1.25%
20 | CN1CCCC(CN2c3ccccc3Sc3ccccc32)C1 (stereo not given) [mepazine] | -2.3 | 3.28 | 3.56 | -2.75 | 5.75%
21 | O=C(O)CCN(O)C(=O)CCCCCCCCC1CC1 | 2.3 | -1.05 | 1.09 | 4.48 | 5.29%

Row | SMILES | inhibition of SARS-CoV-2 cytopathic effect (1 nM) [%] | inhibition of SARS-CoV-2 cytopathic effect (8.33 nM) [%] | inhibition of SARS-CoV-2 cytopathic effect (100 nM) [%] | inhibition of SARS-CoV-2 cytopathic effect (833.33 nM) [%] | inhibition of SARS-CoV-2 cytopathic effect (10000 nM)
22 | CCOC(=O)NNc1nncc2ccccc12 [todralazine] | 2.18 | 1.04 | 0.33 | 0.99 | -0.55%
23 | CO[C@H]1C[C@H](O[C@H]2CC[C@@]3(C)[C@H](CC[C@@H]4[C@@H]3CC[C@]3(C)[C@@H](C5=CC(=O)OC5)[C@@H](OC(C)=O)C[C@]43O)C2)O[C@@H](C)[C@@H]1O [oleandrin] | -3.22 | -5.79 | -12.1 | -12.2 | -9.58%
24 | CC(=O)Nc1ccc(NC(=S)NC(=O)c2ccc(C(C)(C)C)cc2)cc1 [tenovin-1] | -0.23 | 0.85 | 1.6 | -7.1 | -8.92%
25 | CC#CC(=O)N1CC[C@@H](n2c(=O)n(-c3ccc(Oc4ccccc4)cc3)c3c(N)ncnc32)C1 | -1.14 | 2.19 | 0.31 | -8.09 | -0.82%
26 | CC(C)C(=O)OC[C@@]1(N=[N+]=[N-])O[C@@H](n2ccc(N)nc2=O)[C@H](OC(=O)C(C)C)[C@@H]1OC(=O)C(C)C [balapiravir] | 2.39 | 1.09 | 0.61 | -0.11 | 0.76%
27 | Nc1cc(F)ccc1NC(=O)/C=C/c1cnn(C/C=C/c2ccccc2)c1 | -1.39 | 1.78 | 0.89 | -2.26 | -1.9%
28 | O=C(O)c1cc(/N=N/c2ccc(S(=O)(=O)Nc3ccccn3)cc2)ccc1O [sulfasalazine] | -0.13 | -2.23 | -0.23 | -1.38 | 0.47%
29 | COc1ccc2cc([C@H](C)C(=O)O)ccc2c1 [naproxen] | 3.38 | 3.96 | 1.16 | -1.2 | 0.68%
30 | NS(=O)(=O)c1nn2cc(-c3ccccc3)nc2s1 | 8.11 | 1.76 | 0.85 | 0.07 | 0.7%
31 | CCOC(=O)[C@H](CCc1ccccc1)N[C@@H](C)C(=O)N1Cc2cc(OC)c(OC)cc2C[C@H]1C(=O)O [moexipril] | -1.91 | 1.34 | -0.63 | -0.22 | 0.1%
32 | CC(C)(C)c1cc(C(=O)/C(C#N)=N/Nc2cccc(Cl)c2)no1 | 1.62 | -1.2 | -0.43 | 2.18 | 11.6%
33 | COc1cc(C(C)=O)ccc1OCCCN1CCC(c2noc3cc(F)ccc23)CC1 [iloperidone] | -1.11 | -0.19 | 0.99 | -0.53 | -3.95%
34 | COC(=O)C1=CO[C@@H](O)[C@@H]2C(CO)=CC[C@H]12 [genipin] | -1.26 | 1 | 0.94 | -0.49 | -0.89%
35 | CNC(=O)Oc1ccccc1OC(C)C [propoxur] | 2.55 | 4.24 | 3.02 | 2.09 | 2.81%
36 | NC(=O)CCCCC1CCSS1 (stereo not given) [lipoamide] | 1.2 | 1.81 | -0.52 | -3.3 | 3.78%
37 | CC(C)(C)NCC(O)COc1cccc2[nH]c(=O)[nH]c12 (stereo not given) | -0.75 | -0.25 | -0.12 | -0.11 | -0.04%
38 | c1cc2c(cc1C1CCCCC1)c1c3n2CCNC3CCC1 (stereo not given) [tetrindole] | 1.68 | 1.55 | -2.86 | -1.8 | 20.8% (active)
39 | C[C@]12CCC(=O)C=C1C=C[C@@H]1[C@@H]2CC[C@@]2(C)[C@H]1CC[C@@]2(O)CCC(=O)O [potassium-canrenoate] | -4.66 | -2.95 | 2.67 | 3.81 | 0.36%
40 | Cc1c(C(=O)NCCCO)cnn1-c1nc(-c2cccc(C(F)(F)F)c2)cs1 | 2.55 | 3.83 | 3.4 | 5.36 | -0.86%
41 | C=C(C)[C@@H]1CC[C@]2(CO)CC[C@]3(C)[C@H](CC[C@@H]4[C@@]5(C)CC[C@H](O)C(C)(C)[C@@H]5CC[C@]43C)[C@@H]12 | -5.94 | -10.1 | -7.13 | -9.2 | -12.6%
